Bioassay records as filed in PubChem BioAssay.
OTUD3 inh: inhibitors of human OTUD3 deubiquitinase | OTU domain-containing protein 3 (Homo sapiens), Q5T2D3 | purified OTUD3, Ub-rhodamine fluorescence, 2 h | inhibition, % at 25 µM | 47,000 compounds, 0.7% hits | AID 1645858, 2021
Target sequence (Q5T2D3 whole entry, looked up, the tested form may be a part): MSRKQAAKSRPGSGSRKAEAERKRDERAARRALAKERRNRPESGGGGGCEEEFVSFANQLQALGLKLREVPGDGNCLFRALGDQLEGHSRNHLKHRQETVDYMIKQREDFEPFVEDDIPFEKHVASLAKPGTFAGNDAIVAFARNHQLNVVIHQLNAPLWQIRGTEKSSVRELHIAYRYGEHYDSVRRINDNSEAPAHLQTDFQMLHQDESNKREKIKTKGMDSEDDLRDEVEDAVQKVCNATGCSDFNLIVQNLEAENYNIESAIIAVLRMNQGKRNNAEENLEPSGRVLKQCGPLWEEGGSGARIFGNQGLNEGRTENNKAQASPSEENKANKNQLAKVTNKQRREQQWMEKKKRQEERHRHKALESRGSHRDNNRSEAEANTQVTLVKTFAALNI
USP17 block: inhibitors of human USP17 deubiquitinase; inhibition, % at 50 µM; purified USP17, Ub-rhodamine cleavage fluorescence, 3 h; Ubiquitin carboxyl-terminal hydrolase 17-like protein 5 (Homo sapiens), A8MUK1; 47,000 compounds, 6.5% hits
USP28 inh: inhibitors of human USP28 deubiquitinase; Ubiquitin carboxyl-terminal hydrolase 28 (Homo sapiens), Q96RU2; purified USP28, Ub-rhodamine cleavage fluorescence, 30 min; inhibition, % at 25 µM; 47,000 compounds, 3% hits
USP30 block: inhibitors of human USP30 deubiquitinase. inhibition, % at 25 µM. 47,000 compounds, 5.3% hits. AID 1645860, 2021. purified USP30, Ub-rhodamine cleavage fluorescence. Ubiquitin carboxyl-terminal hydrolase 30 (Homo sapiens), Q70CQ3
Numbers stand for hits. An excerpt weighted towards active compounds, which were near 11% of everything screened. Rule as the data show it: active = inhibition above about 30%; inactive = the rest.

What do the screens show for `O=c1[nH]c(-c2ccncc2)nc2c1CCN(Cc1ccc(Cl)cc1)C2`?
OTUD3 inh: inactive; USP17 block: inactive; USP28 inh: inactive; USP30 block: 42.7

How did COCCNc1ncnc2c1oc1nc(CC(C)C)c3c(c12)CCC3 do in these assays?
OTUD3 inh: inactive; USP17 block: inactive; USP28 inh: inactive; USP30 block: 44

Results for COc1cc(NC(=O)c2ccccc2)c(OC)cc1NC(=O)CCC(=O)N(c1ccccc1)c1ccccc1 ?
OTUD3 inh: inactive; USP17 block: 62; USP28 inh: inactive; USP30 block: 58

Results for CCc1nc2n(n1)C(CC(=O)Nc1cccc3ccccc13)C(=O)N2 (stereo not drawn) ?
OTUD3 inh: inactive; USP17 block: inactive; USP28 inh: inactive; USP30 block: inactive

Results for Cc1nc(-c2cccc(NC(=O)c3ccc4c(c3)OCO4)c2)no1 ?
OTUD3 inh: inactive; USP17 block: inactive; USP28 inh: inactive; USP30 block: inactive

Results for Cc1noc(C)c1COc1cccc(C(=O)Nc2cc(Cl)ccc2-n2cncn2)c1 ?
OTUD3 inh: inactive; USP17 block: 38.1; USP28 inh: 52.1; USP30 block: inactive

What do the screens show for `Cc1c(C(=O)N2CCCC(c3[nH]c4ccccc4c3-c3ccncc3)C2)cnn1C` (stereo not drawn)?
OTUD3 inh: inactive; USP17 block: inactive; USP28 inh: inactive; USP30 block: inactive

How did COc1ccc(-n2nnnc2C2(Nc3ccccc3C)CCCCC2)cc1 do in these assays?
OTUD3 inh: inactive; USP17 block: inactive; USP28 inh: inactive; USP30 block: inactive

What do the screens show for `Cc1cc(C(=O)Nc2cc(C)n(Cc3ccc(Cl)cc3)n2)no1`?
OTUD3 inh: inactive; USP17 block: inactive; USP28 inh: 72; USP30 block: inactive

How did Cc1cccc(Nc2ccccc2C(=O)OCC(=O)Nc2ccc(N3CCOCC3)cc2)c1C do in these assays?
OTUD3 inh: inactive; USP17 block: inactive; USP28 inh: inactive; USP30 block: inactive

What do the screens show for `Cc1ccc(-c2cc(NC(=O)C(C)C)c(=O)n(CC(=O)Nc3cccc(Cl)c3)n2)cc1`?
OTUD3 inh: inactive; USP17 block: inactive; USP28 inh: inactive; USP30 block: inactive

Results for O=C(CCC1CCCCC1)N1CCN(c2ncnc3c2nnn3Cc2ccccc2)CC1 ?
OTUD3 inh: inactive; USP17 block: inactive; USP28 inh: inactive; USP30 block: 32

What do the screens show for `Cc1ccc(S(=O)(=O)NC2=NCN(CCc3ccccc3)CN2)cc1`?
OTUD3 inh: inactive; USP17 block: inactive; USP28 inh: inactive; USP30 block: inactive

Results for CC(=O)Nc1ccc(C(=O)OCc2cc(=O)n3c4c(sc3n2)CCCC4)cc1 ?
OTUD3 inh: inactive; USP17 block: 37; USP28 inh: inactive; USP30 block: inactive

What do the screens show for `Cn1c(=O)c2c(-c3ccc(F)cc3)c(Nc3ccccc3)oc2n(C)c1=O`?
OTUD3 inh: inactive; USP17 block: inactive; USP28 inh: inactive; USP30 block: inactive

Results for Cc1ccc(Cn2c(C(=O)Nc3cccnc3)cc3sccc32)cc1 ?
OTUD3 inh: inactive; USP17 block: 42; USP28 inh: inactive; USP30 block: inactive

How did COc1ccc(CCc2nnc(-c3cnc4onc(C5CC5)c4c3)o2)cc1 do in these assays?
OTUD3 inh: inactive; USP17 block: inactive; USP28 inh: inactive; USP30 block: inactive

What do the screens show for `COc1ccc2c(c1)CCc1c-2n[nH]c1C(=O)Nc1ccc(F)cc1C`?
OTUD3 inh: inactive; USP17 block: inactive; USP28 inh: inactive; USP30 block: 30

What do the screens show for `Cc1cc(C(F)(F)F)n(-c2ccc(NC(=O)Nc3cccc(C(F)(F)F)c3)cc2)n1`?
OTUD3 inh: 31; USP17 block: 39; USP28 inh: 43; USP30 block: inactive

What do the screens show for `O=C(CC1CCCC1)N1CCCC(c2nn(CCOc3ccccc3)c3nccnc23)C1` (stereo not drawn)?
OTUD3 inh: inactive; USP17 block: inactive; USP28 inh: inactive; USP30 block: inactive

How did Cc1ccc(S(=O)(=O)NCC(=O)OC(C(=O)Nc2cc(C)ccc2C)c2ccccc2)cc1 (stereo not drawn) do in these assays?
OTUD3 inh: inactive; USP17 block: 51; USP28 inh: inactive; USP30 block: 47

What do the screens show for `COc1cccc(NC(=O)Cn2cc(OC)c(=O)cc2CSc2ccc(C)cc2)c1`?
OTUD3 inh: inactive; USP28 inh: inactive; USP30 block: inactive

Results for CN1CCN(C2(CNC(=O)COc3ccccc3[N+](=O)[O-])CCCCC2)CC1 ?
OTUD3 inh: inactive; USP17 block: inactive; USP28 inh: inactive; USP30 block: inactive

Results for Cc1nc(Nc2ncc3c(n2)CCCC3=O)nc2c(C)cccc12 ?
OTUD3 inh: inactive; USP17 block: inactive; USP28 inh: inactive; USP30 block: inactive

Results for CN(Cc1nc2ccccc2n1CCCOc1ccccc1)C(=O)c1ccco1 ?
OTUD3 inh: inactive; USP17 block: inactive; USP28 inh: inactive; USP30 block: inactive

How did Cc1ccccc1NC(=O)Cn1cncc(-c2nc(-c3ccccc3)cs2)c1=O do in these assays?
OTUD3 inh: inactive; USP17 block: 60; USP28 inh: inactive; USP30 block: inactive

What do the screens show for `CCOc1ccccc1C(=O)Nc1ccc(-c2nccs2)cc1`?
OTUD3 inh: inactive; USP17 block: inactive; USP28 inh: inactive; USP30 block: 31

How did CC(=O)c1cccc(NC(=O)C(C)OC(=O)c2cc3ccccc3[nH]2)c1 (stereo not drawn) do in these assays?
OTUD3 inh: 33.1; USP17 block: 59.9; USP28 inh: 35.9; USP30 block: 44.5

What do the screens show for `Fc1ccc(Nc2ncnc3c(-c4ccccc4)noc23)cc1`?
OTUD3 inh: inactive; USP17 block: 43.7; USP28 inh: inactive; USP30 block: 46.0

What do the screens show for `CCC(=O)N1c2ccc(S(=O)(=O)N3CCOCC3)cc2CC1C` (stereo not drawn)?
OTUD3 inh: inactive; USP17 block: inactive; USP28 inh: inactive; USP30 block: inactive

What do the screens show for `CCCCOc1ccc(C(=O)NC2(c3nc(-c4cccnc4)no3)CCCCC2)cc1`?
OTUD3 inh: inactive; USP17 block: inactive; USP28 inh: inactive; USP30 block: 32.4

Results for Cc1cc(C)cc(Oc2nc3cc(C)nn3c3ccccc23)c1 ?
OTUD3 inh: inactive; USP17 block: inactive; USP28 inh: inactive; USP30 block: inactive

Results for CN1[C@@H](CCC(=O)N2CCN(c3ccccn3)CC2)CNC(=O)[C@@H]2[C@H]1CCN2CC(C)(C)C ?
OTUD3 inh: inactive; USP17 block: inactive; USP28 inh: inactive; USP30 block: inactive

What do the screens show for `O=C(NC1CCN(c2nc(-c3cccnc3)nc3ccccc23)CC1)c1cccnc1`?
OTUD3 inh: inactive; USP17 block: inactive; USP28 inh: 52; USP30 block: inactive

How did COc1ccc(C)cc1NC(=O)C(NS(=O)(=O)c1ccc2c(c1)CCN2C(C)=O)C(C)C (stereo not drawn) do in these assays?
OTUD3 inh: inactive; USP17 block: inactive; USP28 inh: inactive; USP30 block: 54

Results for Cc1ccc(-c2cc(C(=O)N3CCc4ccccc4C3)nn2C2CCS(=O)(=O)C2)cc1 (stereo not drawn) ?
OTUD3 inh: inactive; USP17 block: inactive; USP28 inh: inactive; USP30 block: 31

Results for O=C1CCCC[C@@H]2[C@H](C[C@@H](Cc3cccc(F)c3)N2C(=O)c2cnccn2)N1 ?
OTUD3 inh: inactive; USP17 block: inactive; USP28 inh: inactive; USP30 block: inactive
